Assay results: PubChem BioAssay AID1159580 (chemical genetic matrix, 2015)
In all, about 5,500 compounds went through this assay and about 2,000 (36%) were called active. Roughly 18% stayed inconclusive and do not appear here. Rule as the data show it: active = normalized growth mostly below about 0.91 (no sharp cut-off); inconclusive = no clear call, values can overlap the other calls; inactive = mostly above about 0.92. The list shows a part of the results.

Test: chemical genetic growth profiling, strain panel (AID 1159580);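 also: tested at 20 µM; growth read once vehicle control cultures reached saturation at 30 °C; 1 = growth at the plate median or of vehicle wells; lower values mean less growth of the strain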
Conditions: growth OD
[1] = S. cerevisiae deletion strains, locus YAL013W, strain DEP1, active compounds read low
[2] = S. cerevisiae deletion strains, locus YAL040C, strain CLN3, active compounds read low
[3] = S. cerevisiae deletion strains, locus YCL061C, strain MRC1 (second series), active compounds read low
[4] = S. cerevisiae deletion strains, locus YDR363W, strain ESC2, active compounds read low
[5] = S. cerevisiae deletion strains, locus YER002W, strain NOP16, active compounds read low
[6] = S. cerevisiae deletion strains, locus YJR075W, strain HOC1, active compounds read low
[7] = S. cerevisiae deletion strains, locus YMR263W, strain SAP30, active compounds read low
[8] = S. cerevisiae deletion strains, locus YNL175C, strain NOP13, active compounds read low
[9] = S. cerevisiae deletion strains, locus YNL197C, strain WHI3, active compounds read low
[10] = S. cerevisiae deletion strains, locus YNL224C, strain SQS1, active compounds read low
[11] = S. cerevisiae deletion strains, locus YOR083W, strain WHI5 (second series), active compounds read low
[12] = S. cerevisiae deletion strains, locus YPL055C, strain LGE1, active compounds read low
[13] = S. cerevisiae deletion strains, locus YGR078C, strain PAC10, active compounds read low
[14] = S. cerevisiae deletion strains, locus YNL153C, strain GIM3, active compounds read low
[15] = S. cerevisiae deletion strains, locus YAR019C, strain CDC15, active compounds read low
[16] = S. cerevisiae deletion strains, locus YBL105C, strain PKC1, active compounds read low
[17] = S. cerevisiae deletion strains, locus YBR135W, strain CKS1, active compounds read low
[18] = S. cerevisiae deletion strains, locus YBR136W, strain MEC1, active compounds read low
[19] = S. cerevisiae deletion strains, locus YBR160W, strain CDC28, active compounds read low
[20] = S. cerevisiae deletion strains, locus YDL017W, strain CDC7, active compounds read low
[21] = S. cerevisiae deletion strains, locus YDL028C, strain MPS1, active compounds read low
[22] = S. cerevisiae deletion strains, locus YDL101C, strain DUN1, active compounds read low
[23] = S. cerevisiae deletion strains, locus YDL108W, strain KIN28, active compounds read low
[24] = S. cerevisiae deletion strains, locus YDL132W, strain cdc53, active compounds read low
[25] = S. cerevisiae deletion strains, locus YDL214C, strain PRR2, active compounds read low
[26] = S. cerevisiae deletion strains, locus YDR052C, strain DBF4, active compounds read low
[27] = S. cerevisiae deletion strains, locus YDR054C, strain cdc34, active compounds read low
[28] = S. cerevisiae deletion strains, locus YDR226W, strain ADK1, active compounds read low
[29] = S. cerevisiae deletion strains, locus YDR477W, strain SNF1, active compounds read low
[30] = S. cerevisiae deletion strains, locus YER123W, strain YCK3, active compounds read low
[31] = S. cerevisiae deletion strains, locus YER133W, strain GLC7, active compounds read low
[32] = S. cerevisiae deletion strains, locus YFL009W, strain cdc4, active compounds read low
[33] = S. cerevisiae deletion strains, locus YFL029C, strain CAK1, active compounds read low
[34] = S. cerevisiae deletion strains, locus YFR003C, strain YPI1, active compounds read low
[35] = S. cerevisiae deletion strains, locus YFR019W, strain FAB1, active compounds read low
[36] = S. cerevisiae deletion strains, locus YFR028C, strain CDC14, active compounds read low
[37] = S. cerevisiae deletion strains, locus YGR040W, strain KSS1, active compounds read low
[38] = S. cerevisiae deletion strains, locus YGR052W, strain FMP48, active compounds read low
[39] = S. cerevisiae deletion strains, locus YGR092W, strain DBF2, active compounds read low
[40] = S. cerevisiae deletion strains, locus YHR030C, strain SLT2, active compounds read low
[41] = S. cerevisiae deletion strains, locus YHR079C, strain IRE1, active compounds read low
[42] = S. cerevisiae deletion strains, locus YHR082C, strain KSP1, active compounds read low
[43] = S. cerevisiae deletion strains, locus YHR205W, strain SCH9, active compounds read low
[44] = S. cerevisiae deletion strains, locus YIL147C, strain SLN1, active compounds read low
[45] = S. cerevisiae deletion strains, locus YJL095W, strain BCK1, active compounds read low
[46] = S. cerevisiae deletion strains, locus YJL128C, strain PBS2, active compounds read low
[47] = S. cerevisiae deletion strains, locus YJL157C, strain FAR1, active compounds read low
[48] = S. cerevisiae deletion strains, locus YJR016C, strain ILV3, active compounds read low
[49] = S. cerevisiae deletion strains, locus YJR066W, strain TOR1 (second series), active compounds read low
[50] = S. cerevisiae deletion strains, locus YJR066W, strain TOR1, active compounds read low
[51] = S. cerevisiae deletion strains, locus YKL048C, strain ELM1, active compounds read low
[52] = S. cerevisiae deletion strains, locus YKL067W, strain YNK1, active compounds read low
[53] = S. cerevisiae deletion strains, locus YKL101W, strain HSL1, active compounds read low
[54] = S. cerevisiae deletion strains, locus YKL193C, strain SDS22, active compounds read low
[55] = S. cerevisiae deletion strains, locus YKL203C, strain TOR2, active compounds read low
[56] = S. cerevisiae deletion strains, locus YLR113W, strain HOG1, active compounds read low
[57] = S. cerevisiae deletion strains, locus YLR133W, strain CKI1, active compounds read low
[58] = S. cerevisiae deletion strains, locus YLR403W, strain SFP1, active compounds read low
[59] = S. cerevisiae deletion strains, locus YML070W, strain DAK1, active compounds read low
[60] = S. cerevisiae deletion strains, locus YMR001C, strain CDC5, active compounds read low
[61] = S. cerevisiae deletion strains, locus YMR205C, strain PFK2 (second series), active compounds read low
[62] = S. cerevisiae deletion strains, locus YMR277W, strain FCP1, active compounds read low
[63] = S. cerevisiae deletion strains, locus YNL006W, strain LST8, active compounds read low
[64] = S. cerevisiae deletion strains, locus YNL020C, strain ARK1, active compounds read low
[65] = S. cerevisiae deletion strains, locus YNL161W, strain CBK1, active compounds read low
[66] = S. cerevisiae deletion strains, locus YNL183C, strain NPR1, active compounds read low
[67] = S. cerevisiae deletion strains, locus YNL207W, strain RIO2, active compounds read low
[68] = S. cerevisiae deletion strains, locus YNL222W, strain SSU72, active compounds read low
[69] = S. cerevisiae deletion strains, locus YNL307C, strain MCK1 (second series), active compounds read low
[70] = S. cerevisiae deletion strains, locus YOL078W, strain AVO1, active compounds read low
[71] = S. cerevisiae deletion strains, locus YOL136C, strain PFK27, active compounds read low
[72] = S. cerevisiae deletion strains, locus YOR061W, strain CKA2, active compounds read low
[73] = S. cerevisiae deletion strains, locus YOR119C, strain RIO1, active compounds read low
[74] = S. cerevisiae deletion strains, locus YOR231W, strain MKK1, active compounds read low
[75] = S. cerevisiae deletion strains, locus YOR329C, strain SCD5, active compounds read low
[76] = S. cerevisiae deletion strains, locus YPL031C, strain PHO85, active compounds read low
[77] = S. cerevisiae deletion strains, locus YPL153C, strain RAD53, active compounds read low
[78] = S. cerevisiae deletion strains, locus YPL204W, strain HRR25, active compounds read low
[79] = S. cerevisiae deletion strains, locus YPL209C, strain IPL1, active compounds read low
[80] = S. cerevisiae deletion strains, locus YPL256C, strain CLN2, active compounds read low
[81] = S. cerevisiae deletion strains, locus YPR025C, strain CCL1, active compounds read low
[82] = S. cerevisiae deletion strains, locus YPR106W, strain ISR1, active compounds read low
[83] = S. cerevisiae deletion strains, locus YPR111W, strain DBF20, active compounds read low
[84] = S. cerevisiae deletion strains, strain NNK1, active compounds read low
[85] = S. cerevisiae deletion strains, strain TSCII, active compounds read low

Measured: normalized growth

O=P(O)(O)C(Cl)(Cl)P(=O)(O)O
inactive: [1] 1.01 | [2] 0.972 | [3] 0.995 | [4] 1.04 | [5] 1.01 | [6] 1.03 | [7] 1 | [8] 1 | [9] 0.968 | [10] 1.02 | [11] 0.973 | [12] 1.02

CC12NC(Cc3ccccc31)c1ccccc12 (stereo not given)
inactive: [2] 0.983 | [3] 0.984 | [4] 1.04 | [5] 1.01 | [13] 0.992 | S. cerevisiae deletion strains, locus YNL128W, strain TEP1, active compounds read low 1.06 | [14] 0.997 | [8] 1 | [9] 1.01 | [10] 0.988 | [11] 1 | [12] 1.01

CC1(C)CC(=O)C=C(Sc2nc3ccccc3o2)C1
inactive: [15] 0.966 | [16] 0.968 | [17] 0.955 | [18] 0.965 | [19] 0.962 | [20] 0.974 | [21] 0.965 | [22] 0.958 | [23] 0.961 | [24] 0.947 | [25] 0.933 | [26] 0.984 | [27] 0.949 | [28] 0.967 | [29] 0.949 | [30] 0.926 | [31] 0.979 | [32] 0.953 | [33] 0.965 | [34] 0.971 | [35] 0.941 | [36] 0.957 | [37] 0.945 | [38] 0.916 | [39] 0.739 | [40] 0.983 | [41] 0.955 | [42] 0.992 | [43] 0.861 | [44] 0.962 | [45] 0.837 | [46] 0.924 | [47] 0.951 | [48] 0.952 | [49] 0.875 | [50] 0.946 | [51] 0.961 | [52] 0.946 | [53] 0.925 | [54] 0.953 | [55] 0.99 | [57] 0.938 | [58] 0.901 | [59] 0.927 | [60] 0.961 | [61] 0.948 | [62] 0.956 | [63] 0.974 | [64] 0.944 | [65] 0.967 | [66] 0.951 | [67] 0.948 | [68] 0.964 | [69] 0.873 | [70] 0.947 | [71] 0.907 | [72] 0.955 | [73] 1.01 | [74] 0.902 | [75] 0.97 | [76] 0.946 | [77] 0.949 | [78] 0.935 | [79] 0.965 | [80] 0.967 | [81] 0.968 | [82] 0.964 | [83] 0.939 | [84] 0.961 | [85] 0.956
active: [56] 0.832

Oc1c(Cl)cc(Cl)cc1C=Nc1nc(-c2ccc3ccccc3c2)cs1
inactive: [15] 0.958 | [16] 0.966 | [17] 0.947 | [18] 0.957 | [19] 0.96 | [20] 0.958 | [21] 0.958 | [22] 0.962 | [23] 0.959 | [24] 0.971 | [25] 0.793 | [26] 0.969 | [27] 0.957 | [28] 0.966 | [29] 0.802 | [31] 0.791 | [32] 0.956 | [33] 0.963 | [34] 0.961 | [35] 0.78 | [36] 0.966 | [37] 0.833 | [38] 0.827 | [41] 0.557 | [42] 0.814 | [43] 0.737 | [44] 0.952 | [45] 0.51 | [46] 0.971 | [48] 0.962 | [49] 0.86 | [50] 0.626 | [51] 0.871 | [52] 0.787 | [53] 0.854 | [54] 0.953 | [55] 0.824 | [60] 0.957 | [62] 0.958 | [63] 0.96 | [65] 0.965 | [66] 0.72 | [67] 0.959 | [68] 0.961 | [69] 0.757 | [70] 0.957 | [73] 0.855 | [74] 0.623 | [75] 0.963 | [76] 0.809 | [77] 0.768 | [78] 0.766 | [79] 0.954 | [81] 0.962 | [82] 0.973 | [83] 0.949 | [84] 0.964 | [85] 0.953
active: [30] 0.59 | [39] 0.342 | [40] 0.486 | [47] 0.685 | [56] 0.62 | [57] 0.701 | [58] 0.639 | [59] 0.651 | [61] 0.741 | [64] 0.684 | [71] 0.537 | [72] 0.58 | [80] 0.558

Cc1onc(-c2c(Cl)cccc2Cl)c1-c1nc(-c2ccc3c(c2)OCCO3)cs1
inactive: [1] 1.01 | S. cerevisiae deletion strains, locus YBR229C, strain ROT2, active compounds read low 1.01 | S. cerevisiae deletion strains, locus YCL061C, strain MRC1, active compounds read low 1 | [22] 1.01 | S. cerevisiae deletion strains, locus YDR150W, strain NUM1, active compounds read low 1.03 | S. cerevisiae deletion strains, locus YEL061C, strain CIN8, active compounds read low 1.02 | [13] 0.991 | [40] 0.998 | S. cerevisiae deletion strains, locus YHR087W, strain rtc3, active compounds read low 1.01 | S. cerevisiae deletion strains, locus YJL187C, strain SWE1, active compounds read low 1 | S. cerevisiae deletion strains, locus YJR043C, strain POL32, active compounds read low 1.01 | [6] 0.99 | S. cerevisiae deletion strains, locus YLR039C, strain RIC1, active compounds read low 0.959 | S. cerevisiae deletion strains, locus YLR058C, strain SHM2 (second series), active compounds read low 1.01 | S. cerevisiae deletion strains, locus YLR085C, strain ARP6, active compounds read low 0.973 | S. cerevisiae deletion strains, locus YLR262C, strain YPT6, active compounds read low 1 | S. cerevisiae deletion strains, locus YML094W, strain GIM5, active compounds read low 0.991 | S. cerevisiae deletion strains, locus YMR219W, strain ESC1, active compounds read low 1 | [7] 0.993 | S. cerevisiae deletion strains, locus YMR307W, strain GAS1, active compounds read low 0.946 | [14] 0.997 | S. cerevisiae deletion strains, locus YNL298W, strain CLA4 (second series), active compounds read low 0.987 | S. cerevisiae deletion strains, locus YNL322C, strain KRE1, active compounds read low 1.02 | S. cerevisiae deletion strains, locus YNR030W, strain Alg12, active compounds read low 1.02 | S. cerevisiae deletion strains, locus YOL006C, strain TOP1, active compounds read low 0.999 | [12] 1.04 | S. cerevisiae deletion strains, locus YPL241C, strain CIN2, active compounds read low 1.02 | S. cerevisiae deletion strains, locus YPR135W, strain CTF4, active compounds read low 0.934 | S. cerevisiae strains, strain wild type, active compounds read low 1.01
